Test [1] in a line: Nuclear factor erythroid 2-related factor 2/antioxidant responsive element (Nrf2/ARE) small molecule agonists: qHTS cell viability counter screen in human keratinocytes (AID 1919968; active = well fitted curve in the direction sought with a large enough effect in the repeat runs; an effect the other way counts as inactive or inconclusive; also: nearly all actives have a fitted effect of over 55% in size). In a few lines:
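Cytotoxicity was multiplexed with the Nrf2/ARE luciferase assay in the same wells. Stably transfected HaCaT keratinocytes were treated with test compounds for 23 h at 37 C. Cell viability was then measured by CellTiter-Fluor fluorescence.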

Test [2] can be described thus: Nuclear factor erythroid 2-related factor 2/antioxidant responsive element (Nrf2/ARE) small molecule agonists: luciferase reporter gene qHTS assay in human keratinocytes (AID 1919969). Also: nearly all actives have a fitted effect of over 35% in size. Also: potency is read from the fitted curve at half-maximal effect.
Test [3] has as its target Gonadotropin-releasing hormone receptor (Homo sapiens) (UniProt P30968). Nature of the test: Human gonadotropin-releasing hormone receptor (GnRHR) small molecule agonists, calcium flux assay in GnRHR-HEK293 cells (AID 1920063). Also: nearly all actives have a fitted effect of over 35% in size. The essentials:
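Agonist activity was measured as intracellular calcium flux in HEK293 cells engineered to stably express human GnRHR. After dye loading for 1 hour at 37 C, compounds in DMSO were added and fluorescence was followed for 3 minutes.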

Test [4] concerns the target KiSS-1 receptor (Homo sapiens) (UniProt Q969F8). Nature of the test: Human kisspeptin (KISS1R) small molecule agonists, calcium flux assay in KISS1R-HEK293 cells (AID 1920064; active = well fitted curve in the direction sought with a large enough effect in the repeat runs; an effect the other way counts as inactive or inconclusive). In a few lines:
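Agonist activity is monitored as intracellular calcium rise in engineered HEK293 cells carrying human KISS1R. Cells are dye-loaded for 1 h at 37 C before compound addition, and fluorescence is recorded for 3 min.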

The nature of test [5]: G protein-coupled receptor (GPCR) small molecule agonists, calcium flux assay: HEK293 wild type cell line counter screen (AID 1920065). In a few lines:
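Seed cells, incubate 18 h (37 C, 5% CO2); add calcium dye, 1 h at 37 C; pin-transfer compounds, ATP control or DMSO; read fluorescence 480/540 nm each second for 3 min.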

A short description of test [6]: p53 small molecule agonists, cell-based qHTS assay with human liver microsomes: qHTS cell viability counter screen (AID 1963579). Also: nearly all actives have a fitted effect of over 45% in size. The essentials: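 In this multiplexed counter screen, the reporter plates were subsequently treated with CellTiter-Glo so that cell viability, reflected by luminescence, could be recorded for p53RE-bla cells dosed 16 h with compounds under microsomal activation (HLM and NADPH).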

Test [7] in a line: p53 small molecule agonists, cell-based qHTS assay with rat liver microsomes: qHTS cell viability counter screen (AID 1963580). Also: nearly all actives have a fitted effect of over 45% in size. The essentials:
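Luminescent ATP readout (CellTiter-Glo, 30 min at room temperature) reports viability of p53RE-bla HCT-116 cells after 16 h at 37 C with test compounds under metabolic activation by rat liver microsomes and NADPH at 0.5 mg/mL final each.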

A short description of test [8]: p53 small molecule agonists, cell-based qHTS assay: qHTS cell viability counter screen (AID 1963581). Also: nearly all actives have a fitted effect of over 45% in size. In a few lines: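 Viability was counter-screened in parallel with the p53 agonist reporter by measuring intracellular ATP luminescence in the same HCT-116 p53RE-bla wells after 16 h compound treatment at 37 C.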
The target in test [9] is 5-hydroxytryptamine receptor 2A (Homo sapiens) (UniProt P28223). Nature of the test: 5-hydroxytryptamine receptor 2A (HTR2A) small molecule antagonists, cell-based qHTS assay (AID 1963586). Also: nearly all actives have a fitted effect of over 45% in size. In a few lines:
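CHO cells stably expressing human HTR2A were plated for 18 h at 37 C, then loaded with calcium dye for 1 h. Compounds were preincubated 5 min at room temperature before DOI (4 nM solution) was added. Kinetic fluorescence was read for 3 min.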

For test [10] the target is unchanged. The test is described as follows: 5-hydroxytryptamine receptor 2A (HTR2A) small molecule agonists, cell-based qHTS assay (AID 1963587). Also: nearly all actives have a fitted effect of over 30% in size. Also: potency is read from the fitted curve at half-maximal effect. The essentials: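 HTR2A-CHO cells, plated 18 h at 37 C/5% CO2, dye-loaded 1 h at 37 C; compounds in DMSO added by pin tool (agonist mode). Intracellular calcium flux read as kinetic fluorescence on FDSS over 2 min at 1 s intervals.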

Test [11] deals with Muscarinic acetylcholine receptor M1 (Homo sapiens) (UniProt P11229). Nature of the test: Cholinergic receptor muscarinic 1 (CHRM1) small molecule antagonists, cell-based qHTS assay (AID 1963588). Also: nearly all actives have a fitted effect of over 40% in size. Also: potency is read from the fitted curve at half-maximal effect. The essentials: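 Compounds were tested at 15 concentrations in three independent runs. Dye-loaded CHRM1-CHO cells were exposed 5 min at room temperature before stimulation by acetylcholine added at 50nM. Intracellular calcium was read kinetically on FDSS for 3 min.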
Muscarinic acetylcholine receptor M1 (Homo sapiens), sequence (P11229 whole entry, looked up): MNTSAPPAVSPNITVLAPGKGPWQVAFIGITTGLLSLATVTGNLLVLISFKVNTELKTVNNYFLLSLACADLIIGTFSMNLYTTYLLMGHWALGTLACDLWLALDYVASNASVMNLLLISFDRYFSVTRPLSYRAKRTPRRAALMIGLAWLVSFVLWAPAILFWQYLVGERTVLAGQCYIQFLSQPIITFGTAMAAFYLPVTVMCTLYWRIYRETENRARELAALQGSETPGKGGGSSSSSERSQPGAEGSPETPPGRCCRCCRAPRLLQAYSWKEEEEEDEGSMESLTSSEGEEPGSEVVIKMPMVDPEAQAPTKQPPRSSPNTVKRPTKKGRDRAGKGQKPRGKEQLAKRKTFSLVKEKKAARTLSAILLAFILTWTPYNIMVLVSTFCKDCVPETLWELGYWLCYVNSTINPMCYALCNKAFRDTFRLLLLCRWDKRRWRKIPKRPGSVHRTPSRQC

Test [12] shares this target. Nature of the test: Cholinergic receptor muscarinic 1 (CHRM1) small molecule agonists, cell-based qHTS assay (AID 1963589). Also: nearly all actives have a fitted effect of over 35% in size. In a few lines: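 Cells were plated and incubated 18 h at 37 C/5% CO2, loaded with calcium dye for 1 h at 37 C, then treated with compounds in DMSO. Fluorescence was recorded kinetically at 1 sec intervals.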
Test [13] can be described thus: cAMP Responsive Elements (CRE) small molecule agonists, cell-based qHTS assay (AID 1963590). The essentials: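 Cells carrying a CRE-driven beta-lactamase reporter (HEK 293T) are seeded, incubated overnight (18 h), and treated with test compounds for 3 h at 37 C; reporter activity is then detected with a FRET substrate after 2 h at room temperature.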
A short description of test [14]: cAMP Responsive Elements (CRE) small molecule antagonists, cell-based qHTS assay (AID 1963591; active = well fitted inhibition curve with a large enough effect in the signal ratio in the repeat runs, not every such curve was filed as active; the % refers to the signal ratio). In a few lines: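 Cells (CRE-bla HEK 293T, DMEM with 10% dialyzed FBS and 25 mM HEPES) are seeded and incubated 18 h. Compounds are added with NKH477 agonist at 0.25 uM final for 3 h, then FRET substrate for 2 h.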
In test [15] the target is Beta-2 adrenergic receptor (Homo sapiens) (UniProt P07550). Nature of the test: Adrenergic beta2 receptor (ADRB2) small molecule antagonists, cell-based qHTS assay (AID 1963592). Also: series mostly up to about 92 µM; nearly all actives have a fitted effect of over 50% in size. The essentials:
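Assay format: CHO-ADRB2 cells, 18-20hr seeding at 37C/5% CO2, then compound plus 1nM isoproterenol agonist mix for 0.5hr RT. Homogeneous time-resolved fluorescence cAMP detection after 1hr, expressed as 665/615 nm ratio.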

For test [16], the target named is D(2) dopamine receptor (Homo sapiens) (UniProt P14416). The test is described as follows: Dopamine D2 receptor (DRD2) small molecule agonists, cell-based qHTS assay (AID 1963594). Also: nearly all actives have a fitted effect of over 35% in size. In a few lines:
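HEK293 cells stably expressing DRD2 were cultured 24 h at 37 C, then given Ro20-1724 (0.1 mM final) and compounds for 10 min at room temperature. NKH477 (200nM) was then added for 30 min. cAMP was read by HTRF.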

Test [17] shares this target. Nature of the test: Dopamine D2 receptor (DRD2) small molecule antagonists, cell-based qHTS assay (AID 1963595; active = well fitted inhibition curve with a large enough effect in the signal ratio in the repeat runs, with a control signal flat; the % refers to the signal ratio). In a few lines:
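Stable D2 receptor HEK293 line, 24 h after seeding. Compound preincubated 10 min, then quinpirole (12 nM) with forskolin analogue NKH477 (200 nM), 30 min, room temperature. Detection by time-resolved FRET of cAMP.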

The target of test [18] is Beta-2 adrenergic receptor (Homo sapiens) (UniProt P07550). Nature of the test: Adrenergic beta2 receptor (ADRB2) small molecule agonists, cell-based qHTS assay (AID 1963593).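 Also: CHO cells stably overexpressing human ADRB2.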 In a few lines: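 CHO cells stably over-expressing ADRB2 were plated overnight at 37C, then dosed with compounds plus a stimulation mix containing 100uM IBMX and 25uM Ro-20-1724 for 0.5hr at room temperature. cAMP was measured by HTRF competition, 1hr.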
Beta-2 adrenergic receptor (Homo sapiens), sequence (P07550 whole entry, looked up): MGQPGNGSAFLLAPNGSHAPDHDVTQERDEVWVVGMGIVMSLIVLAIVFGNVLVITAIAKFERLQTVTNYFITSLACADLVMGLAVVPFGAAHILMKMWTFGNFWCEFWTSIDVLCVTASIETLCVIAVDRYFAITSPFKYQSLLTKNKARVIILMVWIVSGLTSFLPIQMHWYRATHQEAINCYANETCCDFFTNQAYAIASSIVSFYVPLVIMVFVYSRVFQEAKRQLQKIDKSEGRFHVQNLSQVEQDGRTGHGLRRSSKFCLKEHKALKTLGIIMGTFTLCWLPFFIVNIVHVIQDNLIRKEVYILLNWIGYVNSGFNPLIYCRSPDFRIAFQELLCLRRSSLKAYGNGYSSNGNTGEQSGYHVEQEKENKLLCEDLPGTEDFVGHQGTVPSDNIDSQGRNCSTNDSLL

Test [19] is described as follows: p53 small molecule agonists, cell-based qHTS assay (AID 1963582; active = well fitted activation curve with a large enough effect in the signal ratio in the repeat runs, not every such curve was filed as active; the % refers to the signal ratio). In a few lines:
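Cells carrying a p53-responsive bla reporter are treated with test compounds for 16 h at 37 C; beta-lactamase activity is then detected with LiveBLAzer B/G FRET substrate after 2 h at room temperature.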

Several values for one entry are separate records, joined by “and”; a condition that tells them apart may be missing. Equal entries are not always repeated. Records with an inconclusive call do not appear. A structure can be active in one record and inactive in another. Activity calls are given as the source filed them. Unless noted, calls follow the shape of the full dose curve.

5-hydroxytryptamine receptor 2A (Homo sapiens), sequence (P28223 whole entry, looked up): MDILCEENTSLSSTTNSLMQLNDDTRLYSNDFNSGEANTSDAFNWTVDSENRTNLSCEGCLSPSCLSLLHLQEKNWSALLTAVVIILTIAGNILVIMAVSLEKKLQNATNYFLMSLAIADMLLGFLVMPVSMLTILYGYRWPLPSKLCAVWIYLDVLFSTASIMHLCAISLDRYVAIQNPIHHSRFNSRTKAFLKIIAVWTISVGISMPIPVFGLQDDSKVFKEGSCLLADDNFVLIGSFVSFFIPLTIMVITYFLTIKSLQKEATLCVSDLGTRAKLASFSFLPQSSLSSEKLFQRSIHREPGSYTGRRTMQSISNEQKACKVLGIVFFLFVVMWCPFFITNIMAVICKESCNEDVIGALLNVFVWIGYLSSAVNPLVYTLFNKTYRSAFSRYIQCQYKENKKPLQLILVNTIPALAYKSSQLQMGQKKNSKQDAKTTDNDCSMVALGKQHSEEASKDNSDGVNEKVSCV
Gonadotropin-releasing hormone receptor (Homo sapiens), sequence (P30968 whole entry, looked up): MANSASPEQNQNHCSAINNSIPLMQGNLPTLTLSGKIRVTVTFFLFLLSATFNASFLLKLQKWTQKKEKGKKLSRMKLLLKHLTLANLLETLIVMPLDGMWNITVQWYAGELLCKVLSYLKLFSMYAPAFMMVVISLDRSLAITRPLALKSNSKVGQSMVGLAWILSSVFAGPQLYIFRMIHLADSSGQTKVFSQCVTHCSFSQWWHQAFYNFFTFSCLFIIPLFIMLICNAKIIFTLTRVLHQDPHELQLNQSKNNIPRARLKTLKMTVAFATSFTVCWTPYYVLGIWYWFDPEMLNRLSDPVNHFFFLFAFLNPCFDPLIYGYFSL
D(2) dopamine receptor (Homo sapiens), sequence (P14416 whole entry, looked up): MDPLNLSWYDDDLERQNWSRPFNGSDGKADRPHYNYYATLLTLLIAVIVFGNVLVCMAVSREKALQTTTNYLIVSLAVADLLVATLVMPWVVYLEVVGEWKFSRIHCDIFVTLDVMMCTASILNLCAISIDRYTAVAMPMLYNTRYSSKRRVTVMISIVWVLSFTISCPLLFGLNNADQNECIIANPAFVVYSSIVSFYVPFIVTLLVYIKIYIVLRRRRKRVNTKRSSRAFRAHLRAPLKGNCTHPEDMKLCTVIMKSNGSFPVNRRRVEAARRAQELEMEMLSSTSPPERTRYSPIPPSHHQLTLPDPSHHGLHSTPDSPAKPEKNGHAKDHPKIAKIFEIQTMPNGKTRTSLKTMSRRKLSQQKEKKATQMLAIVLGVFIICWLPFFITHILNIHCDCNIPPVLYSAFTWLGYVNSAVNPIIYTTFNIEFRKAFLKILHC
KiSS-1 receptor (Homo sapiens), sequence (Q969F8 whole entry, looked up): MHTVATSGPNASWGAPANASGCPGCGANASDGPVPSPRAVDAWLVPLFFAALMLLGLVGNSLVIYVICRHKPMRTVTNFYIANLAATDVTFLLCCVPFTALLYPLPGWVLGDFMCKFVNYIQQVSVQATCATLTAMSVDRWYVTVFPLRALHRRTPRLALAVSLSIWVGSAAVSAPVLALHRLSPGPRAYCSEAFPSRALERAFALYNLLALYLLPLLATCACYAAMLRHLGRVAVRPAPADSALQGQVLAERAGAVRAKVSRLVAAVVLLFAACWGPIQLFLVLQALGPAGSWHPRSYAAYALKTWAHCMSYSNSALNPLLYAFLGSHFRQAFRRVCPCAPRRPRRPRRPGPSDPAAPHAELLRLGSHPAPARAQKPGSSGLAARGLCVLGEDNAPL

For `CN(N=O)c1ccccc1`, the Potency result in test [1], in test [2], in [3], in [4], in test [5] and in [6] was “inactive” each time. The Potency result in test [7], in test [8], in test [9], in test [10], in [11] and in test [12] was “inactive” each time. The Potency result in test [13], in test [14], in test [15], in [16] and in [17] was “inactive” throughout.
With `CN(C)[C@@H]1C(=O)C(C(N)=O)=C(O)[C@@]2(O)C(=O)C3=C(O)c4c(O)cccc4[C@@](C)(O)[C@H]3[C@H](O)[C@@H]12`, the Potency entry in [1], in test [2], in [3], in test [4], in [5] and in test [6] was “inactive” throughout. Also, the Potency result in [7], in test [8], in test [9], in [10], in test [11] and in test [12] was “inactive” throughout. Besides, the Potency result in test [13], in test [14], in test [15], in test [18], in test [16] and in test [17] was “inactive” each time.
For the compound `CC(C)COC(=O)c1ccccc1C(=O)OCC(C)C`, the Potency entry in [1], in [2], in [3], in [4], in test [5] and in test [6] was “inactive” throughout. Moreover, the Potency result in test [7], in test [8], in test [9], in test [11], in [12] and in [13] was “inactive” each time. Also, the Potency result in test [14], in test [15], in test [18] and in test [17] was “inactive” in each case. Besides, the Potency in test [10] is 5.5 µM (active) and inactive.
Regarding `O=C(O)CF`, the Potency entry in [1], in [2], in test [3], in [4], in [5] and in test [6] was “inactive” each time. Besides, the Potency entry in test [7], in test [8], in test [9], in test [10], in test [11] and in test [12] was “inactive” in each case. Moreover, the Potency result in test [13], in test [14], in [15], in test [16] and in test [17] was “inactive” in each case.
For `Clc1cccc(Cl)c1`, the Potency entry in test [1], in test [2], in [3], in test [4], in test [5] and in [6] was “inactive” each time. Further, the Potency entry in [7], in test [8], in [9], in test [10], in test [11] and in test [12] was “inactive” each time. The Potency entry in test [13], in test [14], in [15], in test [16] and in [17] was “inactive” each time.
As to `CCCC[N+]1(C)CCCC1`, the Potency entry in test [1], in test [3], in [4], in test [5], in test [6] and in test [7] was “inactive” each time. The Potency result in [8], in test [19], in [9], in [10], in [13] and in test [14] was “inactive” each time. In addition, the Potency entry in [15], in test [18], in test [16] and in test [17] was “inactive” each time. Besides, the Potency result in test [2] is “inactive and 54.8 µM (active)”; in test [11], “inactive and 5.98 µM (active) and 4.27 µM (active)”.
Regarding `OCCN(CCO)CCO`, the Potency entry in test [1], in [2], in test [3], in test [4], in test [5] and in test [6] was “inactive” each time. In addition, the Potency result in test [7], in [8], in test [9], in [10], in test [11] and in test [12] was “inactive” each time. Also, the Potency result in [13], in test [18], in test [16] and in test [17] was “inactive” in each case.
Consider `CCOP(=S)(OCC)SCSC(C)(C)C`, for which the Potency result in [1], in [2], in test [3], in test [4], in test [5] and in test [6] was “inactive” each time. Moreover, the Potency result in test [7], in test [8], in [19], in test [9], in [10] and in test [11] was “inactive” in each case. Further, the Potency result in test [12], in test [13], in test [14], in test [15], in test [16] and in test [17] was “inactive” throughout.

The values are drawn from PubChem BioAssay (Tox21).
